Records with an inconclusive call do not appear. Unmarked numbers belong to inactive results. Active and inactive are the calls of the source. Calls follow the shape of the dose curve; as a rule, active = well fitted inhibition curve with a large enough effect; inconclusive = small, poorly fitted or top-dose-only effect; inactive = flat fitted curve, though single readings scatter.
Experiments:
CRL-7250 = normal cell line; assay: Cytotoxic Profiling of Annotated Libraries Using Quantitative High-Throughput Screening (AID 1296008); conditions: Five cell lines viability, CellTiter-Glo ATP luminescence, 48-72 h; max response: hits give low values; also: potency is read from the fitted curve at half-maximal effect; as to max response: % is scaled to controls: 0 for no effect and ±100 for the full control effect
Summary of the method: (§1)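 Cells exposed to compounds for 48 or 72 hr at 37 degrees Celsius. Viability read as ATP-coupled luminescence with CellTiter-Glo after 10 min at room temperature.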

HEK293 = assay: as above; conditions: Five cell lines viability, CellTiter-Glo ATP luminescence, 48-72 h; max response: hits give low values
Summary of the method: as §1

HaCat [1] = assay: as above; conditions: Five cell lines viability, CellTiter-Glo ATP luminescence, 48-72 h; max response: hits give low values
Summary of the method: as §1

KB-3-1 = assay: as above; conditions: Five cell lines viability, CellTiter-Glo ATP luminescence, 48-72 h; max response: hits give low values
Summary of the method: as §1

NIH3T3 = assay: as above; conditions: Five cell lines viability, CellTiter-Glo ATP luminescence, 48-72 h; max response: hits give low values
Summary of the method: as §1

HACAT [2] = assay: qHTS assay to identify novel small-molecules to repurpose for Merkel cell carcinoma treatment (AID 1296009); conditions: MCC and control cell lines, CellTiter-Glo viability, 72 h; at 44.8 µM (top of the series) unless noted
Summary of the method: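 CellTiter-Glo luminescence after 72 hr compound exposure at 37 degree celsius gave cell viability. Libraries NPC and MIPE were run as 8- and 11-point dose responses; RLUs normalized to DMSO (negative) and no-cell (cytotoxicity) controls.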
Also: nearly all actives have a fitted effect of over 60% in size.

SMILES	outcome (CRL-7250)	max response (HEK293) [%]	outcome (HaCat [1])	max response (KB-3-1) [%]	outcome (NIH3T3)	outcome (HACAT [2])	max response (CRL-7250) [%]	outcome (KB-3-1)	max response (NIH3T3) [%]	max response (HaCat [1]) [%]	Potency (HEK293)
C/C=C/C=C/C(O)=C1/C(=O)[C@]2(C)C3/C(=C(O)/C=C/C=C/C)C(=O)C4(C)C1[C@]1(C)O[C@@]4(O)[C@@]3(C)O[C@@]12O	inactive	2.27	inactive	0.929	inactive	inactive [at 17.4 µM]	–	–	–	–	–
CC(O)C(=O)/C=C/C=C/C(=O)OC1C=C2COC(=O)C2(O)C2(C)CCCC(C)(C)C12 (centres undefined)	–	3.48	inactive	4.29	inactive	inactive [at 17.4 µM]	-6.23	–	–	–	–
CC1CC(=O)C2=C(O1)OC1(C)CCC3C(C)(C)C4OC4C(=O)C3(C)C1C2 (centres undefined)	inactive	1.32	inactive	–	–	inactive	–	inactive	-0.441	–	–
CC(=O)O[C@@H]1CC2C(C)(C)C(=O)C=C[C@]2(C)C2CC[C@]3(C)C(=CC(=O)[C@@H]3c3ccoc3)[C@@]21C (some centres undefined)	–	-22.3	inactive	–	–	inactive [at 17.4 µM]	0.62	inactive	0.533	–	–
CC1=C(CO)CC(C(C)C2CCC3C4CC=C5CC(OC6OC(COC7OC(CO)C(O)C(O)C7O)C(O)C(O)C6O)CC(O)C5(C)C4CCC23C)OC1=O (centres undefined)	inactive	-8.19	inactive	-0.551	inactive	inactive [at 17.4 µM]	–	–	–	–	–
CC(=O)OC1C(C)C2C(OC3OC(CO)C(O)C(O)C3O)OC=C(C(=O)O)C2C1OC(=O)c1ccccc1 (centres undefined)	inactive	1.6	–	–	inactive	–	–	inactive	–	-7.28	–
NC(N)=NCCC[C@H](NC(=O)c1sccc1NS(=O)(=O)c1cccc2nsnc12)C(=O)O	inactive	-1.44	–	–	inactive	–	–	inactive	–	-1.15	–
CC(C)=CCC[C@](C)(O[C@@H]1O[C@H](CO)[C@@H](O)[C@H](O)[C@H]1O)[C@H]1CC[C@]2(C)[C@@H]1[C@H](O)CC1[C@@]3(C)CC[C@H](O)C(C)(C)C3[C@@H](O[C@@H]3O[C@H](CO)[C@@H](O)[C@H](O)[C@H]3O[C@@H]3O[C@@H](C)[C@H](O)[C@@H](O)[C@H]3O)C[C@]12C (some centres undefined)	–	-1.21	–	8.47	inactive	–	-1.6	–	–	-12.1	–
CC(C)=CCC[C@](C)(O[C@@H]1O[C@H](CO[C@@H]2O[C@@H](CO)[C@H](O)[C@H]2O)[C@@H](O)[C@H](O)[C@H]1O)[C@H]1CC[C@]2(C)[C@@H]1[C@H](O)C[C@@H]1[C@@]3(C)CC[C@H](O[C@@H]4O[C@H](CO)[C@@H](O)[C@H](O)[C@H]4O[C@@H]4O[C@H](CO)[C@@H](O)[C@H](O)[C@H]4O)C(C)(C)[C@@H]3CC[C@]12C	–	-3.56	inactive	–	–	inactive [at 17.4 µM]	2.09	inactive	-28.7	–	–
CC1=C2C[C@@]3(C)C(CCC[C@@H]3C)C(O)C2(O)OC1=O (some centres undefined)	–	-7.76	inactive	-14	–	inactive	-37.7	–	-21.1	–	–
C[C@@H]1O[C@@H](O[C@H]2[C@H](O[C@H]3[C@H](O[C@H]4CC[C@@]5(C)C(CC[C@]6(C)C5CC=C5[C@@H]7CC(C)(C)C[C@@H](O)[C@]7(C)CC[C@]56C)[C@@]4(C)CO)O[C@H](C(=O)O)[C@@H](O)[C@@H]3O)O[C@H](CO)[C@H](O)[C@@H]2O)[C@H](O)[C@H](O)[C@H]1O (some centres undefined)	–	-3.77	inactive	–	inactive	inactive [at 9.27 µM]	3.95	inactive	–	–	–
CCCSc1nc(NC2CC2c2ccc(F)c(F)c2)c2nnn(C3CC(OCCO)C(O)C3O)c2n1 (centres undefined)	inactive	–	inactive	-19.7	–	inactive	–	–	-3.04	–	18.4 µM (active)
O=C(OCC1=C[C@@H](O)[C@@H]2C=CO[C@@H](O[C@@H]3O[C@H](CO)[C@@H](O)[C@H](O)[C@H]3O)[C@H]12)c1ccc(O)cc1	–	1.2	inactive	1.69	inactive	inactive [at 17.4 µM]	-4.11	–	–	–	–
OC[C@H]1O[C@@H](OCCc2ccccc2)[C@H](O)[C@@H](O)[C@@H]1O	–	3.92	inactive	6.47	–	inactive	-3.7	–	4.48	–	–
CC1=C2C(=O)C=C(CO[C@@H]3O[C@H](CO)[C@@H](O)[C@H](O)[C@H]3O)[C@@H]2[C@H]2OC(=O)[C@H](C)[C@@H]2[C@@H](O)C1	inactive	-50.9	–	2.15	inactive	–	–	–	–	0.75	–
FC(F)(F)Oc1ccc(-c2ccc3nnc(C(F)(F)F)n3c2)cc1	–	-7.41	–	–	inactive	–	-1.14	inactive	–	-4.75	–
CC1(CO)CC(O)C2(C)CCC3(C)C(=CCC4C5(C=O)CCC(OC6OC(C(=O)O)C(O)C(O)C6OC6OC(C(=O)O)C(O)C(O)C6O)C(C)(C)C5CCC43C)C2C1 (centres undefined)	inactive	-10.9	inactive	–	inactive	inactive [at 9.27 µM]	–	inactive	–	–	–
COc1cn(-c2ccc(-n3cccn3)cc2F)nc(-c2ccnn2-c2ccccc2)c1=O	–	-9.47	–	7.34	inactive	–	1.34	–	–	-2.34	–
Cc1ncc(NC(=O)c2ccc(CN3CCN(C)CC3)c(C(F)(F)F)c2)cc1Nc1nccc(-c2cccnc2)n1	–	–	inactive	8.35	–	inactive	-2.29	–	1.55	–	16.4 µM (active)
CO[C@@H]1[C@]2(O)C(=O)N3/C=C\C(C)(C)c4[nH]c5ccccc5c4/C=C\3C(=O)N2[C@]23[C@H](CO)C(C)(C)N2c2ccccc2[C@]13O	–	0.736	–	7.79	inactive	–	1.93	–	–	-14.4	–
C=C1[C@H]2CCC3[C@]4(C)CCC[C@@](C)(C(=O)O)C4CC[C@]3(C2)[C@H]1OC(C)=O (some centres undefined)	–	3.77	inactive	–	inactive	inactive	-1.83	inactive	–	–	–

SMILES	outcome (CRL-7250)	max response (HEK293) [%]	outcome (HaCat [1])	max response (KB-3-1) [%]	outcome (NIH3T3)	outcome (HACAT [2])	max response (CRL-7250) [%]	outcome (KB-3-1)	max response (NIH3T3) [%]	max response (HaCat [1]) [%]	Potency (HEK293)
NC(Cc1c[nH]c2ccc(O)cc12)C(=O)O (centres undefined)	–	-8.59	–	–	inactive	–	-7.16	inactive	–	0.887	–
CC1(C)CC2C(O)C3=C(CC(C)(O)C2C1)C(=O)OC3 (centres undefined)	inactive	-1.51	inactive	–	inactive	inactive	–	inactive	–	–	–
COc1cc(O)c2c(c1)C1(OC2=O)C(C)=CC(=O)C1O (centres undefined)	inactive	-12.8	inactive	7.65	–	inactive	–	–	4.25	–	–
C=C1CCC2C(C)(C)CC(O)CC2(C)C1CCC(C)CC(=O)O (centres undefined)	–	1.49	inactive	-5.43	–	inactive	-5.49	–	-0.43	–	–
CCC(CC)CC1(C(=O)Nc2ccccc2SC(=O)C(C)C)CCCCC1	inactive	-10.7	–	0.494	inactive	–	–	–	–	-14	–
CC1(C)C[C@@H]2[C@H](C1)[C@@]1(C)C[C@]13C(O)OC[C@]3(O)[C@H]2O (some centres undefined)	–	-0.838	inactive	–	inactive	inactive	-3.6	inactive	–	–	–
C=CC(C)(O)C1CC2C3(C)CCCC(C)(C)C3C(O)C(O)C2(C)O1 (centres undefined)	–	3.38	inactive	–	–	inactive	-10.8	inactive	-13.6	–	–
CC[C@@H](Nc1c(Nc2cccc(C(=O)N(C)C)c2O)c(=O)c1=O)c1ccc(C)o1	inactive	0.867	–	–	inactive	–	–	inactive	–	-4.91	–
C[C@@H]1O[C@@H](O[C@H]2[C@H](OC(=O)[C@]34CCC(C)(C)C[C@H]3C3=CCC5[C@@]6(C)CC[C@H](O[C@@H]7O[C@H](CO[C@@H]8OC[C@H](O)[C@H](O)[C@H]8O[C@@H]8OC[C@@H](O)[C@H](O)[C@H]8O)[C@@H](O)[C@H](O)[C@H]7O)C(C)(C)C6CC[C@@]5(C)[C@]3(C)C[C@H]4O)O[C@H](CO)[C@@H](O)[C@@H]2O)[C@H](O[C@@H]2O[C@H](CO)[C@@H](O)[C@H](O)[C@H]2O)[C@H](O)[C@H]1O[C@@H]1OC[C@@H](O)[C@H](O[C@@H]2OC[C@@H](O)[C@H](O)[C@H]2O)[C@H]1O (some centres undefined)	–	5	inactive	-0.626	–	inactive [at 4.96 µM]	0.998	–	-3.82	–	–
CC(C)(O)[C@@H]1CC[C@]2(CO)[C@@H](O)CC[C@](C)(O)[C@H]2[C@@H]1O[C@@H]1O[C@H](CO)[C@@H](O)[C@H](O)[C@H]1O	–	1.77	inactive	8.79	–	inactive [at 17.4 µM]	1.76	–	0.484	–	–
Cc1cccc(NC(=O)CN2CCC(c3ccccn3)CC2)c1	inactive	-3.86	inactive	-2.52	–	inactive	–	–	4.5	–	–
C=C(C(=O)O)C1CC(O)C2(C)CCCC(C)(O)C2C1 (centres undefined)	inactive	-8.07	–	0.961	inactive	–	–	–	–	-11.8	–
CC(=O)[C@@H]1C[C@H](C(C)(C)O[C@@H]2O[C@H](CO)[C@@H](O)[C@H](O)[C@H]2O)CC[C@@]2(CO)OC(=O)C[C@@H]12	–	0.131	–	1.24	inactive	–	-8.92	–	–	4.13	–
CC1CCC2(C(=O)O)CCC3(C)C(=CCC4C5(C)C[C@@H](O)[C@@H](O)C(C)(CO)C5CCC43C)C2C1(C)O (some centres undefined)	–	-0.908	inactive	–	inactive	inactive [at 17.4 µM]	-2.68	inactive	–	–	–
COc1ccc(C2(O)c3c(ccc4c3OC(C)(CCC=C(C)C)C=C4)NC(=O)C2OC)cc1 (centres undefined)	inactive	-6.81	inactive	5.8	inactive	inactive [at 17.4 µM]	–	–	–	–	–
NC(=O)C(O[C@@H]1O[C@H](CO[C@@H]2O[C@H](CO)[C@@H](O)[C@H](O)[C@H]2O)[C@@H](O)[C@H](O)[C@H]1O)c1ccccc1 (some centres undefined)	inactive	-77.8	inactive	4.92	–	inactive [at 17.4 µM]	–	–	4.15	–	–
CCC1OC(=O)C(C)CC(C)C(=O)/C(C)=C/C(C)C(=O)/C=C/C1(C)O (centres undefined)	inactive	-3.54	inactive	8.38	inactive	inactive	–	–	–	–	–
CCCC1=CC2=C(CO1)C(=O)C(C)(O)C(OC(=O)c1c(C)cc(OC)cc1O)C2 (centres undefined)	–	-3.53	inactive	–	inactive	inactive [at 17.4 µM]	-6.12	inactive	–	–	–
COC(=O)C(Cc1ccccc1)NC(=O)c1ccccc1 (centres undefined)	–	-8.19	inactive	6.61	–	inactive	-7.59	–	-1.1	–	–
C[C@@H]1O[C@@H](O[C@H]2[C@H](O[C@H]3[C@H](O[C@H]4CC[C@@]5(C)C(CC[C@]6(C)C5CC=C5[C@@H]7CC(C)(C)C[C@@H](O)[C@]7(C)CC[C@]56C)C4(C)C)O[C@H](C(=O)O)[C@@H](O)[C@@H]3O)O[C@H](C(=O)O)[C@H](O)[C@@H]2O)[C@H](O)[C@H](O)[C@H]1O (some centres undefined)	–	-8.11	inactive	–	–	inactive [at 9.27 µM]	-7.66	inactive	0.708	–	–

From PubChem BioAssay (NCATS)
